The results in this text go back to PubChem BioAssay (NCI).

Among the test systems are HCT-15 colon; HT29 colon; SNB-75 CNS; SNB-19 CNS; U251 CNS; PC-3 prostate; SK-MEL-5 melanoma; UACC-62 melanoma; LOX IMVI melanoma; SK-MEL-28 melanoma.
What all share (test): NCI-60 one-dose screen, 48 h (100 = growth as untreated, 0 = no growth, -100 = all killed)
Conditions in all cases: 10 µM unless noted

This is part of a sample that, as a whole, favours compounds with a hit. Of some 83,000 tested, about 20% had one in any assay.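 Single-dose data. Exposure time 48 hours. Values below 10 considered active.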 Unmarked numbers belong to inactive results. Active and inactive are the calls of the source.

For the compound `COc1ccc(C2[C@@H](c3ccccc3)C(=O)N2c2cc(OC)c(OC)c(OC)c2)cc1F` (stereo not given in full), the growth with HCT-15 colon is 8.76% (active); in the test on HT29 colon, -19.2% (active); in the test on SNB-75 CNS it was 66.2%; in the test on SNB-19 CNS, 30.6%; in the test with U251 CNS, 7.17% (active); in the test on PC-3 prostate, 23.8%. Besides, the growth in the test on SK-MEL-5 melanoma is -15.6% (active); with UACC-62 melanoma it was 15.1%; with LOX IMVI melanoma, 19%; in the test on SK-MEL-28 melanoma, 63.6%.

In the case of `O=C(c1cccc(N2CCOCC2)n1)c1c[nH]c2ccccc12`, the growth with HCT-15 colon is 95.7%; in the test with HT29 colon, 105%; with SNB-75 CNS, 82%; with SNB-19 CNS, 99.4%; in the test with U251 CNS, 91.7%; with PC-3 prostate, 83.5%. The growth with SK-MEL-5 melanoma is 93.8%; with UACC-62 melanoma, 82.8%; in the test on LOX IMVI melanoma it was 93%; in the test on SK-MEL-28 melanoma it was 98.6%.

Regarding `O=C(Nc1ncc(Cc2ccccc2)s1)c1sc2ccccc2c1Cl`, the growth in the test with HCT-15 colon was 26.5%; in the test on HT29 colon, 12.3%; in the test on SNB-75 CNS, -1.11% (active); with SNB-19 CNS, 52.6%; in the test with U251 CNS, 21.4%; with PC-3 prostate, 27%. In addition, the growth with SK-MEL-5 melanoma was 3.74% (active); in the test with UACC-62 melanoma it was 12.1%; in the test with LOX IMVI melanoma, 46.9%; in the test with SK-MEL-28 melanoma it was 59.4%.

For the compound `COc1ccc(C/C(C)=C(\c2ccc(O)cc2)c2ccc(OCCN3CCCCC3)cc2)cc1`, the growth in the test with HCT-15 colon is 72.7%; in the test on HT29 colon, 22.5%; in the test on SNB-75 CNS, 77%; in the test on SNB-19 CNS, 97.1%; in the test with U251 CNS, 72.6%; in the test on PC-3 prostate, 67.4%. The growth is 86.1% with SK-MEL-5 melanoma, 90.5% with UACC-62 melanoma, 84.4% in the test with LOX IMVI melanoma and 90.3% in the test with SK-MEL-28 melanoma.

`CNCCCNc1nc2ccccc2c2c(=O)c3cc(Cl)ccc3sc12`: the growth was -19.5% (active) with HCT-15 colon; -92.4% (active) in the test on HT29 colon; 61% with SNB-75 CNS; 55.7% in the test with SNB-19 CNS; -87.2% (active) with U251 CNS; 32.8% with PC-3 prostate. Further, the growth in the test with SK-MEL-5 melanoma was 71.4%; in the test with UACC-62 melanoma, 10.9%; in the test with LOX IMVI melanoma it was -90.3% (active); in the test with SK-MEL-28 melanoma, 50.8%.

As for `COC(=O)/C=C1/SC(=Nc2ccc(F)cc2)N(CCc2c[nH]c3ccc(O)cc23)C1=O`, the growth in the test with HCT-15 colon was 23.6%; in the test on HT29 colon it was 36.7%; with SNB-75 CNS it was 43.2%; in the test on SNB-19 CNS, 46.6%; in the test on U251 CNS it was 25.6%; with PC-3 prostate it was 33.3%. In addition, the growth in the test on SK-MEL-5 melanoma was 44.9%; in the test on UACC-62 melanoma it was 23.5%; in the test on LOX IMVI melanoma, -10.7% (active); in the test with SK-MEL-28 melanoma, 51.8%.

As to `O=C(Cn1nc(-c2cccc3ccccc23)ccc1=O)NCc1cccc(Cl)c1`, the growth with HCT-15 colon is 28.9% [50 µM]; in the test on HT29 colon, 43% [50 µM]; in the test with SNB-75 CNS it was 74.3% [50 µM]; with SNB-19 CNS it was 45.3% [50 µM]; with U251 CNS it was 35% [50 µM]; with PC-3 prostate it was 19.6% [50 µM]. The growth is 5.82% [50 µM] (active) in the test on SK-MEL-5 melanoma, 35.2% [50 µM] with UACC-62 melanoma, 28.6% [50 µM] in the test with LOX IMVI melanoma and 56% [50 µM] in the test on SK-MEL-28 melanoma.

`ClCCn1cnc2c(SCc3ccccc3)ncnc21`: the growth is 33.5% in the test with HCT-15 colon; 41.2% in the test on HT29 colon; 73.9% in the test with SNB-75 CNS; 50.5% with SNB-19 CNS; 39.8% in the test with U251 CNS; 38.4% with PC-3 prostate. For the same compound, the growth is 57.3% in the test with SK-MEL-5 melanoma, 46.1% in the test on UACC-62 melanoma, 22.3% with LOX IMVI melanoma and 78.5% in the test on SK-MEL-28 melanoma.

Consider `O=C(NCCCCO)c1cncnc1Nc1ccc2c(ccn2Cc2cccc(F)c2)c1`, for which the growth was 85.1% in the test on HCT-15 colon; 99.9% with HT29 colon; 85% with SNB-75 CNS; 85.1% in the test on SNB-19 CNS; 94.7% in the test on U251 CNS; 86% with PC-3 prostate. For the same compound, the growth in the test with SK-MEL-5 melanoma is 95.2%; with UACC-62 melanoma it was 80.4%; in the test with LOX IMVI melanoma, 93.7%; with SK-MEL-28 melanoma, 100%.

For `CCCN(CCSSCCNc1nc(N(C)O)nc(N(C)O)n1)c1nc(N(C)O)nc(N(C)O)n1`, the growth in the test on HCT-15 colon is 69.3%; in the test with HT29 colon, 78.4%; with SNB-75 CNS it was 73.8%; in the test on SNB-19 CNS it was 44.7%; in the test with U251 CNS it was 32.8%; in the test with PC-3 prostate, 67.9%. The growth is 80.9% in the test on SK-MEL-5 melanoma, 81.3% in the test on UACC-62 melanoma, 70.7% in the test with LOX IMVI melanoma and 67.1% in the test with SK-MEL-28 melanoma.

For `COc1ccc(C=Nc2c(C(=O)Nc3cccc(Cl)c3C)sc3nc(C)c(C(=O)/C=C/c4ccc(OC)cc4)cc23)cc1`, the growth is 19.6% with HCT-15 colon; 9.21% (active) with HT29 colon; -11.3% (active) in the test on SNB-75 CNS; 11.7% with SNB-19 CNS; 23.6% with U251 CNS; 32.8% in the test with PC-3 prostate. Also, the growth in the test on SK-MEL-5 melanoma is 3.54% (active); with UACC-62 melanoma, 7.41% (active); in the test on LOX IMVI melanoma it was 19%; in the test on SK-MEL-28 melanoma, 38.3%.

Consider `Nc1nc(N(Cc2ccccc2)c2ccccc2)c2cn[nH]c2n1`, for which the growth in the test on HCT-15 colon is 49.8%; in the test on HT29 colon, 32.3%; in the test with SNB-75 CNS, 56.8%; in the test with SNB-19 CNS, 68.1%; in the test with U251 CNS it was 42.6%; in the test with PC-3 prostate, 74.8%. For the same compound, the growth in the test with SK-MEL-5 melanoma was 44.6%; in the test on UACC-62 melanoma, 45.7%; with LOX IMVI melanoma it was 53%; in the test on SK-MEL-28 melanoma, 63.4%.

Take `Cc1nn(C)c2ncnc(N/N=C/c3cccc(O)c3O)c12`: the growth with HCT-15 colon is 28.9%; with HT29 colon, 62.5%; in the test with SNB-75 CNS, 38.6%; in the test on SNB-19 CNS it was 19.7%; with U251 CNS, 15.7%; in the test on PC-3 prostate, 35.9%. Also, the growth with SK-MEL-5 melanoma is -41.4% (active); in the test on UACC-62 melanoma, -8.29% (active); in the test with LOX IMVI melanoma, 4.98% (active); in the test with SK-MEL-28 melanoma, 11.4%.
